Assay outcomes from PubChem BioAssay.
HT1080NT lethal: kills 2HG-producing HT-1080-NT fibrosarcoma cells. HT-1080-NT fibrosarcoma viability, CellTiter-Glo ATP luminescence, 48 h. Potency, µM (titrated, usually from 46.1 µM), without a hit: at the top dose activity, negative = less viability, most hits filed as cytotoxic. actives 1.6% (n = 360,000);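 also: NT is the 2HG producing partner of a matched IDH1 knockdown line; potency is read from the fitted curve at half-maximal effect; 0% = DMSO-treated cells and -100% = media-only wells without cells; nearly all actives have a fitted effect of over 55% in size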
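HT-1080-NT fibrosarcoma cells (2HG-overproducing), 750 cells/well in RPMI with 5% FBS, dosed after 2 h and incubated 48 h at 37C. CellTiter-Glo luminescence normalized to DMSO and no-cell wells; concentration-response curves fitted and classed.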
HT1080 IDH1KD tx: HT-1080 IDH1 knockdown cell toxicity (counter line). actives 2% (n = 360,000). HT-1080 IDH1 knockdown viability, ATP luminescence, 48 h. Potency, µM (highest dose often 46.1 µM), for the others: at the top dose activity, negative = toxicity, most hits filed as cytotoxic;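 also: potency is read from the fitted curve at half-maximal effect; 0% = DMSO wells and -100% = cell-free medium wells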
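HT-1080-IDH1KD cells (IDH1 knocked down), 750/well in RPMI with 5% FBS, treated with compound 48 h at 37 degrees C. Viability by CellTiter-Glo luminescence, normalised to DMSO and no-cell wells; concentration-response curves classed.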
TDP1 cell noCPT: qHTS for Inhibitors of human tyrosyl-DNA phosphodiesterase 1 (TDP1): qHTS in cells in absence of CPT. actives 15% (n = 420,000). DT40 Tdp1-/- hTDP1 cells, no CPT, ATP luminescence, 48 h. Potency, µM (top dose mostly 46.2 µM), inactives show at the highest dose activity change, negative = growth inhibition, hits mostly inhibitors; also: potency is read from the fitted curve at half-maximal effect; nearly all actives have a fitted effect of over 55% in size
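Growth of hTDP1-complemented DT40 Tdp1-knockout cells is measured by ATP luminescence after at least 48 hr compound exposure at 37 °C, with DMSO substituting for the 20 nM CPT used in the parallel screen.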
ELG1 repair inh: blocks ELG1-dependent DNA repair in HEK293T cells | HEK293T ELG1-luciferase reporter, luminescence, 16 h; DNA damage induced by 5-fluorouridine | Potency, µM (series often up to 46.1 µM), for the others: top-dose activity change, negative = inhibition, hits mostly inhibitors | actives 2.3% (n = 330,000); also: potency is read from the fitted curve at half-maximal effect; nearly all actives have a fitted effect of over 55% in size
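Quantitative HTS, concentration-response format. 2,000 cells/well co-treated with 5-fluorouridine and compound, 16 hr in 5% CO2 at 37 °C; ONE-Glo luminescence read after 30 min.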
IL-1B inflam inh: blocks inflammasome-driven IL-1 beta release; AID 743279; THP-1 LPS/ATP IL-1B secretion, AlphaLISA, 16 h; active compounds read low; activity change, % at 57.5 µM; actives 4.7% (n = 360,000); in the data active = activity change below about -50%; inconclusive = mostly about -30% to -49%
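THP-1 cells pretreated 1 hr with compounds (up to 57.5 uM final), then stimulated with LPS (250 ng/mL final) plus ATP (1.25 mM final); secreted IL-1B measured by AlphaLISA after 16 hr, decreased signal indicating inhibition.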
DT40 TDP1 CPT: DT40-hTDP1 cell growth loss with CPT | chicken DT40 Tdp1-/-;hTDP1 cells + 20 nM CPT, ATP luminescence, 48 h | Potency, µM (top dose mostly 46.2 µM), inactives show at the highest dose activity change, negative = growth inhibition, hits mostly inhibitors | actives 12% (n = 420,000) | AID 686979; also: potency is read from the fitted curve at half-maximal effect; nearly all actives have a fitted effect of over 55% in size
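Cell growth measured by CellTiter-Glo luminescence after a minimum 48 h, 37 C compound exposure with 20 nM CPT in Tdp1-knockout DT40 cells stably expressing hTDP1, seeded 400/well; qHTS titration format.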
The depositor's hits bear a star; [ ] = remark or other dose. Most compounds without a hit are left out; they make up all but 19% or so of the library. Unless noted, calls follow the shape of the dose curve; as a rule, active = well fitted curve in the direction sought with a large enough effect; inconclusive = small, poorly fitted or top-dose-only effect, or another doubt; inactive = no such curve, though single readings can be large; an effect the other way counts as inactive or inconclusive. Unless noted, % is scaled to controls: 0 for no effect and ±100 for the full control effect.

Results for COC(=O)C1=C(C(=O)OC)[C@@H]2Nc3ccccc3[C@@]23C[C@@H](C(=O)OC)N=C3N1 ?
HT1080NT lethal: 1%; HT1080 IDH1KD tx: -2%; TDP1 cell noCPT: -7%; ELG1 repair inh: 8%; IL-1B inflam inh: 9; DT40 TDP1 CPT: -5%

What do the screens show for `COc1cccc2sc(Nc3nc(-c4cc5ccccc5oc4=O)cs3)nc12`?
HT1080NT lethal: 5.2µM*; HT1080 IDH1KD tx: 2.1µM*; TDP1 cell noCPT: 4.6µM*; ELG1 repair inh: inconclusive; IL-1B inflam inh: 59; DT40 TDP1 CPT: 4.6µM*

How did COc1ccccc1OC(C)C(=O)N1CCN(CCc2ccccn2)CC1 (stereo not given) do in these assays?
TDP1 cell noCPT: -23%; DT40 TDP1 CPT: 6%

Results for O=C(CN1CCc2ccccc2C1)Nc1cc(S(=O)(=O)N2CCOCC2)ccc1N1CCOCC1 ?
HT1080NT lethal: -1%; HT1080 IDH1KD tx: -4%; TDP1 cell noCPT: 23µM*; ELG1 repair inh: -9%; IL-1B inflam inh: -6; DT40 TDP1 CPT: 9.2µM*

What do the screens show for `Cc1ccc(N2CC(c3nnc(NC(=O)c4ccco4)s3)CC2=O)cc1Cl` (stereo not given)?
TDP1 cell noCPT: inconclusive; DT40 TDP1 CPT: -3%

How did CCn1c([N+](=O)[O-])nc2c1c(=O)[nH]c(=O)n2C do in these assays?
HT1080NT lethal: 18µM*; HT1080 IDH1KD tx: 21µM*; TDP1 cell noCPT: 1.8µM*; ELG1 repair inh: inconclusive; IL-1B inflam inh: -99*; DT40 TDP1 CPT: 2.3µM*

What do the screens show for `Cc1nc(CC(=O)Nc2ccc(C(N)=O)cc2)cs1`?
TDP1 cell noCPT: 2%; DT40 TDP1 CPT: 8%

Results for O=C(CCNc1ccc(F)cc1)c1cc2ccccc2o1 ?
HT1080NT lethal: -14%; HT1080 IDH1KD tx: -1%; TDP1 cell noCPT: 16µM*; ELG1 repair inh: 0%; IL-1B inflam inh: inconclusive; DT40 TDP1 CPT: 8.2µM*

Results for Cn1c(-c2ccccc2[N+](=O)[O-])[n+](C)c2ccccc21 ?
HT1080NT lethal: -7%; HT1080 IDH1KD tx: inconclusive; TDP1 cell noCPT: 5.8µM*; ELG1 repair inh: inconclusive; IL-1B inflam inh: 69; DT40 TDP1 CPT: 13µM*

Results for c1ccc2c(C(c3nnnn3-c3ccc4c(c3)OCCO4)N3CCOCC3)ccnc2c1 (stereo not given) ?
HT1080NT lethal: 12%; HT1080 IDH1KD tx: -1%; TDP1 cell noCPT: -2%; IL-1B inflam inh: 5; DT40 TDP1 CPT: 3%

How did CC[C@H](C)/C=C(C)/C=C/C1=CC2=CC(=O)[C@]3(C)OC(=O)[C@@H](C(C)=O)[C@@H]3C2=CO1 do in these assays?
HT1080NT lethal: -7%; HT1080 IDH1KD tx: inconclusive; TDP1 cell noCPT: -76%; ELG1 repair inh: -6%; IL-1B inflam inh: 10; DT40 TDP1 CPT: 2.1µM*

Results for CCc1ccc(C(=O)c2cn(CC(=O)NCc3ccc(C)cc3)c3nc(C)ccc3c2=O)cc1 ?
TDP1 cell noCPT: 1%; DT40 TDP1 CPT: -8%

How did Cc1ccc(S(=O)(=O)Nc2ccc(Br)cc2C(NCC(=O)O)c2ccccc2)cc1 (stereo not given) do in these assays?
HT1080NT lethal: -4%; HT1080 IDH1KD tx: -12%; TDP1 cell noCPT: 6%; ELG1 repair inh: 5%; IL-1B inflam inh: 8; DT40 TDP1 CPT: -4%

Results for CCCCNc1nc(Oc2ccc(OCC(N)=O)nn2)nc(N2CCOCC2)n1 ?
TDP1 cell noCPT: 2%; DT40 TDP1 CPT: 3%

What do the screens show for `CCC(Sc1nnc2c3ccccc3n(CC)c2n1)C(=O)Nc1ccc(NC(C)=O)cc1` (stereo not given)?
TDP1 cell noCPT: 21µM*; DT40 TDP1 CPT: inconclusive

Results for COC(=O)c1cc(Br)c(=O)n(CCc2ccccc2)c1 ?
HT1080NT lethal: 10%; HT1080 IDH1KD tx: 15%; TDP1 cell noCPT: -16%; ELG1 repair inh: 0%; IL-1B inflam inh: 10; DT40 TDP1 CPT: inconclusive

Results for COc1ccccc1C(=O)NCC(=O)NNC(=O)c1cccs1 ?
HT1080NT lethal: 5%; HT1080 IDH1KD tx: 22%; TDP1 cell noCPT: 0%; ELG1 repair inh: inconclusive; IL-1B inflam inh: 0; DT40 TDP1 CPT: 1%

How did COc1ccccc1N1CCN(c2cc(C)nc3nc(-c4ccc(Cl)cc4)nn23)CC1 do in these assays?
TDP1 cell noCPT: inconclusive; DT40 TDP1 CPT: -19%

What do the screens show for `CCOC(=O)c1[nH]c2ccc(Br)cc2c1NC(=O)CCN1CCCCC1`?
ELG1 repair inh: 2%

Results for CCc1ccc(N=c2c([N+](=O)[O-])nn(-c3ccc4c(c3)OCCO4)n2O)cc1 ?
HT1080NT lethal: 9%; HT1080 IDH1KD tx: 15%; TDP1 cell noCPT: -12%; ELG1 repair inh: inconclusive; IL-1B inflam inh: -19; DT40 TDP1 CPT: -13%

How did Cc1ccc(C(C)C)c(OCc2ccc(-c3nnco3)cc2)c1 do in these assays?
HT1080NT lethal: inconclusive; HT1080 IDH1KD tx: inconclusive; TDP1 cell noCPT: 21µM*; ELG1 repair inh: inconclusive; IL-1B inflam inh: -25; DT40 TDP1 CPT: 16µM*

How did CCN(CC)C(=O)c1[nH]cnc1C(=O)NCCCCCNC(=O)OC(C)(C)C do in these assays?
HT1080NT lethal: -2%; HT1080 IDH1KD tx: 9%; TDP1 cell noCPT: -3%; ELG1 repair inh: 0%; IL-1B inflam inh: 0; DT40 TDP1 CPT: -2%

What do the screens show for `CC(NC(=O)C1CCC(C(C)(C)C)CC1)C(c1ccccc1)N1CCOCC1` (stereo not given)?
HT1080NT lethal: 0%; HT1080 IDH1KD tx: -1%; TDP1 cell noCPT: 23µM*; ELG1 repair inh: inconclusive; IL-1B inflam inh: 5; DT40 TDP1 CPT: inconclusive

Results for C#CCN(C(=O)c1ccc(OC2CCN(Cc3ccccn3)CC2)cc1)C1CCCCC1 ?
HT1080NT lethal: 1%; HT1080 IDH1KD tx: -2%; TDP1 cell noCPT: inconclusive; ELG1 repair inh: 5%; IL-1B inflam inh: inconclusive; DT40 TDP1 CPT: 16µM*

Results for COC(=O)C1CCN(C(=O)COC(=O)c2ccc(OC)c(S(=O)(=O)N3CCCc4ccccc43)c2)CC1 ?
HT1080NT lethal: 3%; HT1080 IDH1KD tx: -2%; TDP1 cell noCPT: 0.41µM*; ELG1 repair inh: 3%; IL-1B inflam inh: 19; DT40 TDP1 CPT: -18%
